# High-throughput results: PubChem, several laboratories
# TWEAK-Fn14 inh: inhibitors of TWEAK-Fn14 signaling, primary screen, luciferase reporter cells, uHTS | 2% of 360,000 active | TWEAK-stimulated Fn14 reporter cells, luciferase luminescence, 8 h | inhibition, % at 10 µM; in the data active = inhibition above about 50%
# HSF1 inh: HSF1 inhibitors in luciferase reporter cells, primary screen, cell-based, NIH3T3, luminescence; 0.77% of 300,000 active; NIH3T3-HGL HSE-luciferase, MG132-induced, luminescence 8 h; active compounds read low; activity change, negative = inhibition, % at 7.5 µM (by protocol);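 active = more than half of replicate wells show activity change below -50%, luminescence cut by over half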;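 note: luciferase reports HSF-1 transcriptional activity via heat shock element; 0% = median of DMSO wells and -100% = zero luminescence signal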
# LGR2 inh: inhibitors of bursicon-induced LGR2 CRE-luciferase signal, primary screen, cell-based, HEK293, CRE-luciferase reporter, bursicon stimulation. 0.35% of 380,000 active. AID 720647, 2013. inhibition, % at 9.99 µM. bursicon-stimulated, 4 h;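 active = drop in luminescence signal, shown as inhibition above about 50% in the replicate tests, limit read from the data, passing the limit was not always enough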;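 note: agonist challenge used bursicon conditioned medium at about half maximal strength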
# TROY NFkB inh: inhibitors of TROY-driven NF-kB signaling, primary screen, Q293 LMP1-TROYcd cells, NF-kB luciferase, uHTS. 0.98% of 360,000 active. AID 1347056, 2019. inhibition, % at 10 µM. Q293 LMP1-TROYcd NF-kB luciferase reporter, 4 h;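 active = compounds whose plate-normalised and pattern-corrected inhibition of the luciferase reporter signal at the single screening dose is 50% or more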
# HSF-1 act: HSF-1 activators, primary screen, NIH3T3-HGL cells, MG132 stress, luminescence, single point; activation, % at 9 µM; 1.7% of 300,000 active; NIH3T3-HGL HSF-1 luciferase reporter, 8 h; 100% = twice DMSO control signal;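 active = mean replicate activation of at least 50% with a set share of replicates each reaching 50%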;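 note: 0% = median of the neutral control wells and 100% = twice that signal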
# LMP1 NFkB inh: EBV LMP1-driven NF-kappaB luciferase reporter inhibitors, primary screen, cell-based, luminescence, single point | 0.69% of 350,000 active | LMP1-induced NF-kappaB luciferase reporter cells | inhibition, % at 12.5 µM; in the data active = inhibition above about 41%;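 note: 0% = neutral control wells and 100% = reference inhibitor control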
# * hit, by the source's call; / = no result shown. The list is not random: actives were taken first. Their share in the collection is about 3.6%.
SMILES,TWEAK-Fn14 inh,HSF1 inh,LGR2 inh,TROY NFkB inh,HSF-1 act,LMP1 NFkB inh
C[C@@H]1CCCCO[C@@H](CN(C)Cc2ccc3c(c2)OCO3)[C@@H](C)CN([C@@H](C)CO)C(=O)c2cc(NS(C)(=O)=O)ccc2O1,/,/,-15,/,/,/
CCC(N=c1cc(-c2ccc(OC)cc2)oc2ccc(C)cc12)C(=O)O (stereo unspecified),-28,32,-75,-59,59*,-6
COc1ccc(C[C@@H]2CCn3cc(nn3)COC[C@H](Cc3ccccc3)NC2=O)cc1,/,/,-5,/,/,/
COc1cccc(N2CCN(S(=O)(=O)c3ccc(-c4coc(C)n4)cc3)CC2)c1,-2,28,-1,17,73*,4
CC(=O)Nc1nc2cc3c(cc2s1)OCO3,-10,11,-21,-65,11,-11
O=C(CCl)N(O)c1ccc(C=Cc2ccccc2)cc1,-35,/,-64,-46,/,53*
CCN(c1ccccc1)S(=O)(=O)c1ccc(C(=O)Nc2ccncc2)cc1,16,-2,7,14,0,7
C[C@@H]1CN([C@H](C)CO)C(=O)c2cc(NS(=O)(=O)c3ccc(F)cc3)ccc2O[C@@H](C)CCCCO[C@@H]1CN(C)S(=O)(=O)c1cn(C)cn1,/,/,-9,/,/,/
COc1ccc(N/N=C/c2c(C(=O)O)ccc3ccccc23)cc1,22,-4,-11,13,-9,69*
NC(=O)COC(=O)CCCSc1nc2ccccc2s1,54*,-7,4,44,2,-2
CCCOC(=O)c1cccc(Nc2nc(-c3cccnc3)nc3ccccc23)c1,57*,-32,5,24,-26,-17
CCCC(=O)Nc1ccc2c(c1)OC[C@@H](C)N(CCc1ccccc1)C[C@@H](C)[C@@H](OC)CN(C)C2=O,/,/,7,/,/,/
CC(=O)NC(c1ccc(Cl)cc1Cl)c1ccc2cccnc2c1O (stereo unspecified),9,-44,43,29,-46,69*
COC(=O)c1ccccc1-c1ccc(/C=N/NC(=O)c2cc3ccccc3o2)o1,20,-12,13,7,-9,-2
COc1ccc(-c2csc(COC(=O)C(C)(C)C)n2)cc1,-24,14,-110,-45,35,-1
Cn1c(NC(=O)/C=C/c2ccccc2)cc(=O)n(C)c1=O,-1,15,-35,-83,29,-14
O=C1CC(NNc2nc3ccccc3s2)C(=O)N1c1ccc(F)cc1 (stereo unspecified),16,32,8,69*,41,-18
c1ccc(Cn2ncc3c(N4CCCCC4)ncnc32)cc1,17,5,/,18,42,-5
Cc1ccccc1Cn1nnc2c1C(=O)c1ccccc1C2=O,9,20,/,50*,28,-7
CC1CN(C(=O)CS(=O)(=O)Cc2ccccc2)CC(C)O1 (stereo unspecified),6,17,0,-3,60*,1
C[C@@H]1CN([C@@H](C)CO)C(=O)c2cc(NC(=O)CCC(F)(F)F)ccc2O[C@@H](C)CCCCO[C@@H]1CN(C)C(=O)c1ccccc1,/,/,-1,/,/,/
Nc1nc2ccccc2n1/N=C/c1ccc(-c2ccccc2)o1,53*,19,/,-23,33,-25
CO[C@H]1CN(C)C(=O)c2ccc(NC(C)=O)cc2OC[C@H](C)N(Cc2ccccc2F)C[C@@H]1C,/,/,5,/,/,/
CCOC(=O)CSc1nc2c(sc(=S)n2-c2ccccc2OC)c(=O)n1Cc1ccco1,25,18,/,-8,57*,0
CCOP(=O)(OCC)c1nc(-c2ccccc2Cl)oc1N1CCOCC1,-8,-4,/,0,5,2
SMILES,TWEAK-Fn14 inh,HSF1 inh,LGR2 inh,TROY NFkB inh,HSF-1 act,LMP1 NFkB inh
CN1C(=O)c2cc(NS(=O)(=O)c3ccc(F)cc3)ccc2OC[C@H]2O[C@H](CC(=O)O)CC[C@H]21,/,/,8,/,/,/
CC(C)n1cnc2c(Nc3cccc(Cl)c3)nc(NCCCO)nc21,38,-10,-13,30,-24,-3
CCC(=O)Nc1ccc(C(=O)OCC(=O)c2ccc(C)c([N+](=O)[O-])c2)cc1,1,0,/,-3,13,2
Cc1ccc(NC(=O)COc2ccc(N(C)C(=O)C(C)(C)C)cc2)cc1S(=O)(=O)N1CCCCC1,69*,/,18,39,/,15
C/C(=N\OC(=O)c1ccc(Br)cc1)c1ccccn1,26,-6,12,-39,1,-3
O=C(Nc1cc(Sc2ccccn2)cc([N+](=O)[O-])c1)c1cccc(Cl)c1,78*,-1,35,47,8,4
O=C(NCc1ccccc1)c1onc(CSc2ccc(F)cc2)c1C(=O)NCc1ccccc1,-5,-1,7,-14,-15,-1
Cc1ccc([N+](=O)[O-])cc1N=Nc1c(-c2ccc([N+](=O)[O-])cc2)[nH]n(C(N)=S)c1=O,81*,19,/,64*,56*,26
CCOC(=O)c1c(-c2ccc(OC)cc2)csc1/N=C/C1=C(O)CCCC1=O,20,3,22,12,-8,53*
COc1cc2c(oc(=O)c3cc(C)cc(OC)c32)c2c(C3OC(C)C(O)C(C)(O)C3O)ccc(O)c12 (stereo unspecified),-3,/,17,11,/,78*
COC(=O)[C@H]1[C@@H](O)[C@@]2(O)c3c(OC)cc(OC)cc3O[C@@]2(c2ccc(OC)cc2)[C@@H]1c1ccc(F)cc1,/,/,86*,/,/,/
Cc1ccc(S(=O)(=O)NCC[C@@H]2CC[C@H](NC(=O)c3cccc(F)c3)[C@@H](CO)O2)cc1,/,/,-11,/,/,/
CNC(=O)c1ccsc1NC(=O)c1ccc2c(c1)CCCC2,-26,31,-102,-38,39,-46
Cc1cc2c(=Cc3ccc(N(C)C)cc3)c3ccccc3n2[n+]1C,67*,-5,50,41,-5,24
CCn1c(CNc2ccc(Cl)cc2)nnc1SCC(=O)OC1CCCCC1,-4,19,/,1,60*,1
O=C1C2C3C=CC(C4CC34)C2C(=O)N1/N=C/c1ccc(-c2ccc([N+](=O)[O-])cc2)o1 (stereo unspecified),-8,0,-10,1,15,-3
C=CCOc1cccc(/C=C2\C(=O)N(Cc3ccc(C)cc3)C(C)=C2C(=O)OC)c1,11,24,32,18,42,5
CC(=O)CSc1nnc(-c2ccc3c(c2)OCO3)o1,58*,2,/,31,0,2
Cc1ccc(O)c(NC(=O)CSc2n[nH]c(C)c2[N+](=O)[O-])c1,28,48,17,25,73*,-2
O=C(C[C@@H]1C=C[C@H](NC(=O)CN2CCOCC2)[C@@H](CO)O1)NC1CCCCC1,/,/,-3,/,/,/
COc1ccc2c3c(n(C)c2c1)[C@H](CO)N(Cc1cccc(F)c1)CC31CCN(C(=O)Cc2ccccc2)CC1,/,/,20,/,/,/
CC(=O)c1ccc(-c2cnc3c(NC=O)cc(-c4ccccc4Oc4ccccc4)cn23)cc1,59*,/,-3,14,/,/
